G9a inh: qHTS Assay for Inhibitors of Histone Lysine Methyltransferase G9a; Histone-lysine N-methyltransferase EHMT2 (Homo sapiens), Q96KQ7; G9a H3K9 monomethylation, AlphaScreen, 2 h; Potency, µM (titrated, usually from 102 µM), for inactives: at the highest dose activity, negative = inhibition, hits mostly inhibitors; 350,000 compounds, 8.8% hits; AID 504332, 2011; further: potency means the concentration at half of the fitted maximal effect; on the % scale 0 is the no-effect control and ±100 the full control effect; nearly all actives have a fitted effect of over 75% in size
Target sequence (Q96KQ7 913-1193 limits assumed): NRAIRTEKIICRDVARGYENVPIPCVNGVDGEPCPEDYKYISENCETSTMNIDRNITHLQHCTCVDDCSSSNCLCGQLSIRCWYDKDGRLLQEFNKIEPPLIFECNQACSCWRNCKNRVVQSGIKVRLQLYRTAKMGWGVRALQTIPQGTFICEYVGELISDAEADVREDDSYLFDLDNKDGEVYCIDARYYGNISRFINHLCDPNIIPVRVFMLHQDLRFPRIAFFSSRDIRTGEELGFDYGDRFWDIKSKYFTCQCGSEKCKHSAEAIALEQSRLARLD
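Readings reflect AlphaScreen signal from monomethyl-H3K9 antibody detection. HMT at 20 nM; substrate b-H3K9 500 nM; cofactor SAM 20 uM; 2 h RT reaction; compounds tested as titrations in qHTS with 15 min preincubation.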
HP1b binding inh: HTS for Inhibitors of HP1-beta Chromodomain Interactions with Methylated Histone Tails; Chromobox protein homolog 1 (Homo sapiens), P83916; AlphaScreen HP1-beta / biotin-H3K9me3 peptide binding; Potency, µM (doses to about 114 µM), inactives show top-dose activity change, negative = inhibition, hits mostly inhibitors; 390,000 compounds, 0.56% hits; further: potency means the concentration at half of the fitted maximal effect; nearly all actives have a fitted effect of over 70% in size
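HP1-beta protein (50 nM final) preincubated 30 min at room temperature with biotinylated H3(1-18)K9me3 peptide (50 nM) in PBS pH 7.4, 0.01% Tween-20, then compound added for 30 min. AlphaScreen streptavidin donor/nickel chelate acceptor beads (10 ug/mL final), 30 min dark, luminescence read.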
Sfp PPTase inh: qHTS Assay for Inhibitors of Bacillus subtilis Sfp phosphopantetheinyl transferase (PPTase); 4'-phosphopantetheinyl transferase ffp (Bacillus subtilis), Q9F4F7; Biochemical Sfp PPTase activity, qHTS; Potency, µM, without a hit: largest response in the series, negative = inhibition, actives largely listed as inhibitors; 310,000 compounds, 3.5% hits; AID 1490, 2009;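 further: the enzyme is Sfp with the accession as filed and its product quenches rhodamine fluorescence; potency means the concentration at half of the fitted maximal effect; 0% = enzyme reaction without inhibitor and -100% = no enzyme wells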
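Step 1, compound plus 15 nM Sfp-PPTase, 15 min, room temperature. Step 2, add rhodamine-CoA (5 uM) and BHQ-2-YbbR (12.5 uM). Step 3, read 525/598 nm fluorescence at 0 and 30 min.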
BAZ2B block: qHTS Assay for Inhibitors of BAZ2B; AlphaScreen BAZ2B-H3K14Ac peptide displacement; Potency, µM (top dose mostly 114 µM), for the others: at the top dose activity change, negative = inhibition, usual class: inhibitors; 360,000 compounds, 4.4% hits; Bromodomain adjacent to zinc finger domain protein 2B (Homo sapiens), Q9UIF8; AID 504333, 2011; further: potency means the concentration at half of the fitted maximal effect; on the % scale 0 is the no-effect control and ±100 the full control effect; nearly all actives have a fitted effect of over 60% in size
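Complex of BAZ2B and biotin-H3K14Ac (50 nM apiece) forms over 30 min at RT, then faces library compounds up to 110 uM for another 30 min; AlphaScreen beads added, 20 min dark incubation, luminescence read.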
JMJD2A Tudor inh: qHTS Assay for Inhibitors of JMJD2A-Tudor Domain; 390,000 compounds, 4.4% hits; AlphaScreen JMJD2A-Tudor / H3K4me3 peptide binding; Potency, µM (highest dose often 114 µM), without a hit: top-dose activity change, negative = inhibition, hits mostly inhibitors; AID 504339, 2011; Lysine-specific demethylase 4A (Homo sapiens), O75164; further: potency means the concentration at half of the fitted maximal effect; on the % scale 0 is the no-effect control and ±100 the full control effect; nearly all actives have a fitted effect of over 50% in size
Sfp PPTase conf: Confirmation qHTS Assay for Inhibitors of Bacillus subtilis Sfp phosphopantetheinyl transferase (PPTase). shares compounds with Sfp PPTase inh. Sfp PPTase enzymatic assay, qHTS titration. Potency, µM (doses to about 114 µM), for the others: at the highest dose activity change, negative = inhibition, actives largely listed as inhibitors. 380 compounds, 79% hits. AID 2701, 2010;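 further: potency means the concentration at half of the fitted maximal effect; plate controls were uninhibited Sfp reaction for no effect and no enzyme control for full effect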
Target sequence (Q9F4F7 whole entry, looked up): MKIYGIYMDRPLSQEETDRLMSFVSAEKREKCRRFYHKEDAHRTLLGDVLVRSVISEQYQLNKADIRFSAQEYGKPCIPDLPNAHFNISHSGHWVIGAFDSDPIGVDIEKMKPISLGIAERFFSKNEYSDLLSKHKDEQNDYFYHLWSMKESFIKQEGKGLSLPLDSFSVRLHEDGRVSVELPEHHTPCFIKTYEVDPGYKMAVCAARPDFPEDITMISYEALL
Sfp PPTase gel: Gel-Based Assay for Inhibitors of Bacillus subtilis Sfp phosphopantetheinyl transferase (PPTase) | shares compounds with Sfp PPTase inh | purified Sfp, gel-based phosphopantetheinylation read-out | Potency, µM, most hits filed as inhibitors | 210 compounds, 20% hits | AID 2707, 2010;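 active means potency below 100 µM; inconclusive means dose-dependent response but potency above 100 µM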;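 further: band intensities scaled against SCH202676 control wells before curve fitting; potency is an IC50 for inhibitors of Sfp transfer activity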
* hit, by the source's call; i = inactive; ? = inconclusive; . = no result given; ! = repeats disagree; [ ] = another dose, or the depositor's remark. Rows were chosen to be rich in hits. Some 12% of all compounds tested hit in one or more screens of this group. Unless noted, the call rests on the fitted dose curve; in most records, active means well fitted curve in the direction sought with a large enough effect; inconclusive means small, poorly fitted or top-dose-only effect, or another doubt; inactive means no such curve, though single readings can be large; an effect the other way counts as inactive or inconclusive.

SMILES	G9a inh	HP1b binding inh	Sfp PPTase inh	BAZ2B block	JMJD2A Tudor inh	others
O=C1CC(=O)N(c2ccc3c(c2)OCO3)C(=O)N1	?	43.8%	-12.5%	0.7%	-2.3%[11.4 µM]
COc1ccccc1CN1CCN(C(=O)COc2ccccc2)CC1	?	?	-11.2%	?	3.16µM*
C=CCn1c(O)c(N=Nc2c(C)n(C)n(-c3ccccc3)c2=O)c(=O)[nH]c1=S	0.794µM*	9.8%	20µM*	7.08µM*	25.1µM*
CN[C@@H](CC(C)C)C(=O)N[C@@H]1C(=O)N[C@H](CC(N)=O)C(=O)N[C@@H]2C(=O)N[C@H]3C(=O)N[C@H](C(=O)N[C@H](C(=O)O)c4cc(O)cc(O)c4-c4cc3ccc4O)[C@H](O)c3ccc(c(Cl)c3)Oc3cc2cc(c3O[C@H]2O[C@@H](CO)[C@@H](O)[C@@H](O)[C@@H]2O[C@@H]2C[C@](C)(N)[C@H](O)[C@H](C)O2)Oc2ccc(cc2Cl)[C@@H]1O	-0.8%[12.7 µM]	.	12.7%	.	.
CN(C)C1C(=O)C(C(N)=O)C(=O)C2(O)C(=O)C3C(=O)c4c(O)cccc4C(C)(O)C3C(O)C12 (stereo not drawn)	3.55µM*	.	7.94µM*	.	.	Sfp PPTase conf=?
O=c1c(O)c(-c2ccc(O)c(O)c2)oc2c(O)c(O)cc(O)c12	?	.	-83.7%	.	.
CC[C@H](C)/C=C(C)/C=C/C1=CC2=C(Cl)C(=O)[C@](C)(OC(C)=O)C(=O)C2=CO1	.	?	.	.	79.4µM*
C[C@H](NC(C)(C)C)C(=O)c1cccc(Cl)c1	?	.	29.9%	.	.
CC(=O)NC1N=C(C)N(c2ccccc2)C1=O (stereo not drawn)	3.16µM*	?	39.8µM*	-14.9%	44.7µM*
CCCN1CCCC(c2cccc(O)c2)C1 (stereo not drawn)	-16.0%[12.7 µM]	.	.	.	.
CCOC(=O)Nc1ccc(NCc2ccc(F)cc2)nc1N	1.19µM*	?	35.5µM*	70.8µM*	56.2µM*	Sfp PPTase conf=14.8µM*
Cc1cccc(Cn2c(SCc3ccc(C(=O)NC4CCCCC4)cc3)nc3cccnc32)c1	?	-2.7%	.	-8.5%	-21.1%
Cn1c(CN2CCN(C(=O)COc3ccccc3)CC2)nc2cc([N+](=O)[O-])ccc21	12.5%[59 µM]	56.7%	4.1%	-9.2%	-0.3%
CC[C@@H]1/C=C/C=C/C[C@H](C)[C@@H](O)[C@](C)(O)C(=O)[C@H](C)[C@@H](O)[C@H](C)C(=O)[C@H](C)[C@@H](O)[C@H](C)/C=C/C(=O)O[C@H]2[C@@H](C)[C@@H](CC1)O[C@@]1(CC[C@@H](C)[C@@H](C[C@H](C)O)O1)[C@@H]2C	7.3%[59 µM]	.	0.0006µM*	.	.	Sfp PPTase conf=0.4%;Sfp PPTase gel=i
Clc1ccc(COC(Cn2ccnc2)c2ccc(Cl)cc2Cl)c(Cl)c1 (stereo not drawn)	-41.0%[2.33 µM]	-16.2%	35.5µM*!	22.4µM*	39.8µM*	Sfp PPTase conf=?
O=C1NC(=O)C(=Cc2ccc(N3CCOCC3)o2)C(=O)N1	?	1.9%	-18.7%	?	-18.2%
CCN(CC)C(=O)N[C@@H]1C[C@H]2c3cccc4[nH]cc(c34)C[C@@H]2N(C)C1	17.5%[21.5 µM]	.	15.8%	.	.
Cn1ncc2c(NCc3ccc(F)cc3)ncnc21	-1.4%[59 µM]	67.7%	.	0.7%	-29.3%

From PubChem
